Results reported in PubChem BioAssay (NCATS).
Values joined by “and” are separate entries in the source; they are usually repeats but may differ in a detail not shown here. Equal entries are not always repeated. Results filed as inconclusive are left out. Active and inactive are the calls of the source. Unless noted, calls follow the shape of the full dose curve.

Key:
[1] = molecular target: Estrogen receptor (Homo sapiens) (UniProt P03372); test: qHTS assay for small molecule agonists of estrogen receptor alpha signaling (AID 588514);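 also: 0% = vehicle only and 100% = reference agonist; nearly all actives have a fitted effect of over 70% in size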
Sequence of Estrogen receptor (Homo sapiens) (P03372 whole entry, looked up): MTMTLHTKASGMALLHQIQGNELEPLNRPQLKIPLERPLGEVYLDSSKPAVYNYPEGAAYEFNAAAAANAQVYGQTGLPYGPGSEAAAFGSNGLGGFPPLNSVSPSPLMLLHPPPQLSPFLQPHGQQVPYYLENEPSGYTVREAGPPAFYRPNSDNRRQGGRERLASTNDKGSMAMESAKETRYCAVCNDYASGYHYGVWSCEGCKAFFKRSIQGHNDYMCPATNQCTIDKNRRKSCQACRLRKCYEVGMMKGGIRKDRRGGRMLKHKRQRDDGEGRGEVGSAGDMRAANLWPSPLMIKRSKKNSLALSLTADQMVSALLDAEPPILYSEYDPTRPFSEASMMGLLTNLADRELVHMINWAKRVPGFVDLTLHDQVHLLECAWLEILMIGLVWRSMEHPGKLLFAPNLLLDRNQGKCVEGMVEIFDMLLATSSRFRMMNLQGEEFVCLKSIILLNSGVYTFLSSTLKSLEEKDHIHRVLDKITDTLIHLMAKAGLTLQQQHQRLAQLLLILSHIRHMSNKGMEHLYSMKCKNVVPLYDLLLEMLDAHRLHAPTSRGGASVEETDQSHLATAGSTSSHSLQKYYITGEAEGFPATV
Outline: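 ER-alpha-UAS-bla GripTite HEK293 cells, 5000/well in 2% charcoal/dextran-stripped FBS medium, treated with compound titrations 18 h at 37 C. CCF4 beta-lactamase read by fluorescence after 2 h RT; normalised to 20 nM 17-beta-estradiol (100%) and DMSO (0%), Hill fit for EC50 and efficacy.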

[2] = molecular target: Vitamin D3 receptor (Homo sapiens) (UniProt P11473); test: qHTS assay for small molecule antagonists of vitamin D receptor signaling (AID 588541);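 also: receptor activated by calcitriol during compound treatment; series mostly up to about 77 µM; % is scaled to controls: 0 for no effect and ±100 for the full control effect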
Sequence of Vitamin D3 receptor (Homo sapiens) (P11473 whole entry, looked up): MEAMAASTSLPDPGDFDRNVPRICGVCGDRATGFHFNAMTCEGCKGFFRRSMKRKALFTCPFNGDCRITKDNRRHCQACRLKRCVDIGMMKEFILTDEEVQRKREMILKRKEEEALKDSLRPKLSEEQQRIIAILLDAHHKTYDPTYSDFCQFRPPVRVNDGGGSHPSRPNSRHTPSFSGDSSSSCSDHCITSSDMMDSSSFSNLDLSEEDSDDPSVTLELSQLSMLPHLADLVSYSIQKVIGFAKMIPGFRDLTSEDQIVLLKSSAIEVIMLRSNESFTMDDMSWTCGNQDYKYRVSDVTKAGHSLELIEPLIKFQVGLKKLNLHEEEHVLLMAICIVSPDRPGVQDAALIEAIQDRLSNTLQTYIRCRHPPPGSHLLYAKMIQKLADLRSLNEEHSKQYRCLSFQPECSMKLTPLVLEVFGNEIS
Outline: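 VDR-UAS-bla HEK293T cells (2000/well, 2% charcoal-stripped FBS) were treated with titrated compounds plus 1-alpha,25-dihydroxyvitamin D3 (50 nM or 3 nM final) for 16 h at 37 C. CCF4 beta-lactamase fluorescence was read; Hill fits gave IC50.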

[3] = molecular target: Vitamin D3 receptor (Homo sapiens) (UniProt P11473); test: qHTS assay for small molecule agonists of vitamin D receptor signaling (AID 588543);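 also: 0% = DMSO basal and 100% = reference agonist control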
Outline: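 Measured: β-lactamase reporter activity (CCF4, 405 nm excitation, 460/530 nm emission) in HEK293T VDR-UAS-bla cells after 16 h compound exposure at 37 °C. Normalization against 50 nM 1α,25-dihydroxyvitamin D3 and DMSO; Hill-fit EC50.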

[4] = molecular target: Thyroid hormone receptor beta (Homo sapiens) (UniProt P10828); test: qHTS assay for small molecule agonists of thyroid hormone receptor beta signaling (AID 588545);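 also: 0% = DMSO only and 100% = 10 nM T3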
Sequence of Thyroid hormone receptor beta (Homo sapiens) (P10828 whole entry, looked up): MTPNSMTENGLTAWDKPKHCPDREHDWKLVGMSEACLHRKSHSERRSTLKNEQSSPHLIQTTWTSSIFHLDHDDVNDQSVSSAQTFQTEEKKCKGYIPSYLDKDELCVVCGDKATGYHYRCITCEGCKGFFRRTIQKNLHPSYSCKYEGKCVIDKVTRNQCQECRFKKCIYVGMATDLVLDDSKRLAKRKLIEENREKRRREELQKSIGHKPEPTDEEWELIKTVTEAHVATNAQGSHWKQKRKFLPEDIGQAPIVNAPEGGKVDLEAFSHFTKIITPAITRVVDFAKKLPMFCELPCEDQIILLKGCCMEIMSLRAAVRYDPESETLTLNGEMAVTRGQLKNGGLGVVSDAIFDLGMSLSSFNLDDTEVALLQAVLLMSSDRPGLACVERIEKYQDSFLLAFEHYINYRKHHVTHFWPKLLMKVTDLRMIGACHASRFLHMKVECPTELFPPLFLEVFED
Outline: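 TR-UAS-bla GripTite HEK 293 cells (2500/well, medium with 2% charcoal/dextran FBS) were treated in agonist mode for 18 h at 37 C, titrated. Beta-lactamase was read by CCF4 ratio after 2 h; normalized to 10 nM T3 (100%) and DMSO, Hill-fitted for EC50 and efficacy.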

[5] = qHTS assay for small molecule antagonists of retinoid X receptor alpha signaling (AID 588546; active = well fitted inhibition curve with a large enough effect in the signal ratio, with a control signal flat, not every such curve was filed as active; the % refers to the signal ratio;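 also: cells stimulated with 9-cis-retinoic acid as agonist; % is scaled to controls: 0 for no effect and ±100 for the full control effect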); details: HEK293T RXRa-UAS-bla, beta-lactamase ratio, antagonist mode; measured here: W530 green channel, cytotoxicity proxy
Outline: (§1)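 Beta-lactamase reporter inhibition, read as CCF4 fluorescence ratio (ex 405, em 460/530 nm) after 2 h at RT. HEK293T UAS-bla cells, 2500/well, were stimulated with 9-cis-RA at 500 or 100 nM final alongside test compound for 18 h at 37 C.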

[6] = molecular target: Retinoic acid receptor RXR-alpha (Homo sapiens) (UniProt P19793); test: as above; details: HEK293T RXRa-UAS-bla, beta-lactamase ratio, antagonist mode
Sequence of Retinoic acid receptor RXR-alpha (Homo sapiens) (P19793 whole entry, looked up): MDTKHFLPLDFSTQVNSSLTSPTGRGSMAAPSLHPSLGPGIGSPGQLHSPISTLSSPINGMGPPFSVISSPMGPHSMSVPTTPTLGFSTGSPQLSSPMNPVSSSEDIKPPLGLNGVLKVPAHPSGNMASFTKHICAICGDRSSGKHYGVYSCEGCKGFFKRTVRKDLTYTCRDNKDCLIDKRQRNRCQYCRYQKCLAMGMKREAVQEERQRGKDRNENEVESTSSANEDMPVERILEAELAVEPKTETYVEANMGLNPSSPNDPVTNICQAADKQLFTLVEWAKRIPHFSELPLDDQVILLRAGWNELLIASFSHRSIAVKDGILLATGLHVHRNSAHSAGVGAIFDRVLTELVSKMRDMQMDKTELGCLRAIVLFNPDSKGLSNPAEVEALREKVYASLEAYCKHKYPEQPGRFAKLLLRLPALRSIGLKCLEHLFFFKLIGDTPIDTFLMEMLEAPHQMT
Outline: as §1

[7] = qHTS assay for small molecule activators of the nuclear factor-kappa B (NF-kB) signaling pathway (AID 651749; active = well fitted activation curve with a large enough effect in the signal ratio; the % refers to the signal ratio; also: series mostly up to about 77 µM; % of control where 0% means no effect); details: NF-kB-bla ME-180 cells, beta-lactamase FRET ratio, 16 h; activation: stronger effect = higher value
Outline: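 Screening used 2,000 ME-180 reporter cells per well exposed to pinned compound (23 nL) or DMSO; after 16 hr at 37C, beta-lactamase expression under NF-kB control was assessed through FRET.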

[8] = qHTS assay for environmental chemicals that activate the Aryl hydrocarbon Receptor (AhR) signaling pathway (AID 651777; active = well fitted curve in the direction sought with a large enough effect; an effect the other way counts as inactive or inconclusive; also: % of control where 0% means no effect; nearly all actives have a fitted effect of over 15% in size); details: 1A2-DRE human hepatoma cells, luciferase, 24 h; activation: stronger effect = higher value
Outline: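 Induction of CYP1A2 transcription through AhR is detected by luciferase in 1A2-DRE hepatoma cells. Compounds or DMSO act for 24 hr at 37 C before a 30 min One-Glo step at room temperature.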

[9] = molecular target: Peroxisome proliferator-activated receptor alpha (Homo sapiens) (UniProt Q07869); test: qHTS assay for small molecule agonists of the peroxisome proliferator-activated receptor alpha (PPARalpha) signaling pathway (AID 651778; active = well fitted curve in the direction sought with a large enough effect; an effect the other way counts as inactive or inconclusive; also: % of control where 0% means no effect); details: PathHunter PPARalpha complementation, chemiluminescence, 6 h; max response: stronger effect = higher value
Sequence of Peroxisome proliferator-activated receptor alpha (Homo sapiens) (Q07869 whole entry, looked up): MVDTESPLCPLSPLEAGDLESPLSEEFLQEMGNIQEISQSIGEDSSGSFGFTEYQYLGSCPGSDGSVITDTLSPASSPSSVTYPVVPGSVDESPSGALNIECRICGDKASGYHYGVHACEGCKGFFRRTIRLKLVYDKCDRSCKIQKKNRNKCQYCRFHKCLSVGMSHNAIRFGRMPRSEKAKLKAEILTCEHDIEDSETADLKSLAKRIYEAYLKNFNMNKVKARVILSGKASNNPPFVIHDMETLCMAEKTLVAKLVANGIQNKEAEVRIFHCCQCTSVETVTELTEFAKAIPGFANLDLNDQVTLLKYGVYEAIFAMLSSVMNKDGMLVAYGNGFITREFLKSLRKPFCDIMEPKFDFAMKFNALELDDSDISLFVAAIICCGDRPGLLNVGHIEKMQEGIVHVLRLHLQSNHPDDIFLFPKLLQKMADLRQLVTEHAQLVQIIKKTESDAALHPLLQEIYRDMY
Outline: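 Cells plated at 2,000/well and held overnight at 37 C, 5% CO2, then compound added by pin tool for 6 hr; after PathHunter detection reagent and 60 min at room temperature, chemiluminescence from enzyme complementation was read.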

[10] = qHTS assay for small molecule agonists of the antioxidant response element (ARE) signaling pathway measured by Nrf2-dependant transcriptional activity (AID 720636; active = well fitted curve in the direction sought with a large enough effect in the repeat runs; an effect the other way counts as inactive or inconclusive;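 also: HepG2 cells with an ARE-driven luciferase reporter; % of control where 0% means no effect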)
Outline: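 We exposed ARE-luc HepG2 cells, seeded in assay medium with 1% dialyzed FBS and allowed 6 hr to adhere, to test compounds overnight (16 hr, 37 C) before measuring luciferase with ONE-Glo.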

[11] = qHTS assay for small molecule agonists of the antioxidant response element (ARE) signaling pathway measured by Nrf2-dependant transcriptional activity - cell viability counter screen (AID 720653; active = well fitted curve in the direction sought with a large enough effect in the repeat runs; an effect the other way counts as inactive or inconclusive; also: % is scaled to controls: 0 for no effect and ±100 for the full control effect); details: ARE-bla HepG2 viability, CellTiter-Glo ATP luminescence, 16 h; max response: stronger effect = lower value
Outline: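 ARE-bla HepG2 cells (2,000/well) rested 5 hrs at 37C/5% CO2, then exposed to compounds in DMSO for 16 hrs. Viability was read in the same wells as intracellular ATP by luminescence, 30 min at room temperature after reagent addition.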

[12] = qHTS assay for cell viability of HEK293 cells (AID 743288; active = well fitted curve in the direction sought with a large enough effect; an effect the other way counts as inactive or inconclusive; also: % is scaled to controls: 0 for no effect and ±100 for the full control effect; nearly all actives have a fitted effect of over 50% in size); details: ATP luminescence (CellTiter-Glo), 18 h; max response: stronger effect = lower value
Outline: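 Luminescent ATP quantitation served as the viability read-out. Cells (parental HEK293, 2,000/well) received compounds after at least 5 h at 37 C and were exposed for 18 h before a 30 min room-temperature reagent step.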

[13] = qHTS assay for cell viability of the p53RE-bla HCT-116 cell line (AID 743292; active = well fitted curve in the direction sought with a large enough effect; an effect the other way counts as inactive or inconclusive; also: % is scaled to controls: 0 for no effect and ±100 for the full control effect; nearly all actives have a fitted effect of over 55% in size)
Outline: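 In this qHTS counter-screen, metabolically competent p53RE-bla HCT-116 cells were counted via their ATP content. Compounds were applied for 16 h at 37 C and luciferase-coupled luminescence was measured.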

[14] = molecular target: Nuclear receptor subfamily 1 group I member 2 (Rattus norvegicus) (UniProt Q9R1A7); test: qHTS assay for small molecule activators of the rat pregnane X receptor (rPXR) signaling pathway (AID 651751; call rule not given here; also: 0% is about no effect); details: rPXR reporter cells, luciferase (One-Glo), 24 h
Sequence of Nuclear receptor subfamily 1 group I member 2 (Rattus norvegicus) (Q9R1A7 whole entry, looked up): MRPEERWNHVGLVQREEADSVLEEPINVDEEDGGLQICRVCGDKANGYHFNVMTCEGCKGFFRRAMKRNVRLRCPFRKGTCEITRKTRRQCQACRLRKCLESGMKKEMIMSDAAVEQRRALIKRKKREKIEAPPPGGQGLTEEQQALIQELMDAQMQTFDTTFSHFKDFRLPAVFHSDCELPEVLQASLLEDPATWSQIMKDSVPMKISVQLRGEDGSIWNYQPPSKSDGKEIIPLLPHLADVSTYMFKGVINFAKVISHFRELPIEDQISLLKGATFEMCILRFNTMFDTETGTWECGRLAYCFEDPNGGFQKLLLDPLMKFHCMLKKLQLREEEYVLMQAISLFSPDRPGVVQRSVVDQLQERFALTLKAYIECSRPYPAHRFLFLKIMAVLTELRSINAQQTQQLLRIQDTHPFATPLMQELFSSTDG

[15] = qHTS assay for small molecule activators of the human pregnane X receptor (PXR) signaling pathway (AID 720659; call rule not given here; also: 0% is about no effect)
[16] = molecular target: Glucocorticoid receptor (Homo sapiens) (UniProt P04150); test: qHTS assay for small molecule agonists of glucocorticoid receptor signaling (AID 588532; active = well fitted curve in the direction sought with a large enough effect in the signal ratio, with a control signal flat; the % refers to the signal ratio;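 also: 100% = dexamethasone at 0.1 µM and 0% = DMSO only wells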); details: HeLa MMTV-bla, beta-lactamase ratio, agonist, 18 h; stronger effect = higher value; percent of dexamethasone control, DMSO zero
Sequence of Glucocorticoid receptor (Homo sapiens) (P04150 whole entry, looked up): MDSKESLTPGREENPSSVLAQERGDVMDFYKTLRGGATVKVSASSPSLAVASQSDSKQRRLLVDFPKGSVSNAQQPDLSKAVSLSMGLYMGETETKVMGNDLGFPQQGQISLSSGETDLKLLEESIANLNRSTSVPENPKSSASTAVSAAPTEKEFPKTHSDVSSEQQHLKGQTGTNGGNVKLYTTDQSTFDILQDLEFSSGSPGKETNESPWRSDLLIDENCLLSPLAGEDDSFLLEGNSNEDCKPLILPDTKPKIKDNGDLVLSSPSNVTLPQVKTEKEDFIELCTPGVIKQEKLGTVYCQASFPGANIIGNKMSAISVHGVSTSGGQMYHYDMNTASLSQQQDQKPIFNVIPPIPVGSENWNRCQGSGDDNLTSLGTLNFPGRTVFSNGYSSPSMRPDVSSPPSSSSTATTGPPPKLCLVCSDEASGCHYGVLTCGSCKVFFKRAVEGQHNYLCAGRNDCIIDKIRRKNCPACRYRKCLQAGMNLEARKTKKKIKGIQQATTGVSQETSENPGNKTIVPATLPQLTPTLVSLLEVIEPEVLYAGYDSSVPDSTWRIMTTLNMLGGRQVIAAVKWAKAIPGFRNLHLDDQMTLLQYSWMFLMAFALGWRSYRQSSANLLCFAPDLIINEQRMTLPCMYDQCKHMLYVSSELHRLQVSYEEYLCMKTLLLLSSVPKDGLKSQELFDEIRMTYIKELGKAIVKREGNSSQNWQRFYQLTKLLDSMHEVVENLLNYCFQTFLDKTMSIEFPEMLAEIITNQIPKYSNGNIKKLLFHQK
Outline: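 MMTV-bla HeLa, beta-lactamase reporter; medium with 1% charcoal/dextran-stripped FBS; cpds up to 92 uM, 18 h, 37 C; CCF4 readout 460/530 nm; Hill fit → EC50, efficacy vs 0.1 uM dexamethasone = 100%.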

[17] = molecular target: Glucocorticoid receptor (Homo sapiens) (UniProt P04150); test: qHTS assay for small molecule antagonists of glucocorticoid receptor signaling (AID 588533; active = well fitted inhibition curve with a large enough effect in the signal ratio, with a control signal flat, not every such curve was filed as active; the % refers to the signal ratio;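 also: cells stimulated with 2 nM dexamethasone as agonist; % is scaled to controls: 0 for no effect and ±100 for the full control effect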)
Outline: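 Antagonist-mode qHTS: compound titrations added to GRE-bla HeLa cells, then dexamethasone 2 nM final; 18 h, 37 C. CCF4 FRET fluorescence normalized to dexamethasone and DMSO; IC50 from Hill fit.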

[18] = molecular target: Peroxisome proliferator-activated receptor gamma (Homo sapiens) (UniProt P37231); test: qHTS assay for small molecule agonists of peroxisome proliferator-activated receptor gamma signaling (AID 588536; active = well fitted curve in the direction sought with a large enough effect in the signal ratio, with a control signal flat, not every such curve was filed as active; the % refers to the signal ratio;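 also: 0% = DMSO basal wells and 100% = rosiglitazone at 2 µM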)
Sequence of Peroxisome proliferator-activated receptor gamma (Homo sapiens) (P37231 whole entry, looked up): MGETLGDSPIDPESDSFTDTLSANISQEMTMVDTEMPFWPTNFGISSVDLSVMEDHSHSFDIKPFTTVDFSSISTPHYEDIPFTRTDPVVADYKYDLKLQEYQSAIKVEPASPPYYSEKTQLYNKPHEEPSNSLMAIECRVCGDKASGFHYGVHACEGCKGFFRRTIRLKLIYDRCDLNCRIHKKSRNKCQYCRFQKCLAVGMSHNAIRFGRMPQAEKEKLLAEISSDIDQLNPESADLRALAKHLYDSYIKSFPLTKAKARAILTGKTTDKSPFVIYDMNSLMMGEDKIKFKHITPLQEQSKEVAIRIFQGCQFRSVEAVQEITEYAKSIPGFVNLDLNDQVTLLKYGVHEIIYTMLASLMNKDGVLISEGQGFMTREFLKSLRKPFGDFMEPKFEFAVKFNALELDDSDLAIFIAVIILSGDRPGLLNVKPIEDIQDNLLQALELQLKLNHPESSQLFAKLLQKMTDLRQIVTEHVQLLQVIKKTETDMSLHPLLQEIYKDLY
Outline: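 Test agents, titrated, stimulated HEK293 UAS-bla cells overnight (16 h, 37 C). Substrate CCF4 was then added for two hours at room temperature before fluorescence reading.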

[19] = qHTS assay for small molecule agonists of retinoid X receptor alpha signaling (AID 588544); details: HEK293T RXRa-UAS-bla, beta-lactamase reporter, 18 h; 530 nm emission;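 as to activation: 0% = DMSO basal wells and 100% = reference agonist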
[20] = molecular target: Retinoic acid receptor RXR-alpha (Homo sapiens) (UniProt P19793); test: as above

SMILES | Potency [1] | Potency [2] | outcome [3] | Potency [4] | max response [5] | max response [6] | activation [7] | activation [8] | max response [9] | Potency [10] | max response [11] | max response [12] | Potency [13] | max response [14] | outcome [15] | activation [16] | Potency [17] | outcome [18] | max response [19] | Potency [20]
O=C(O)C(c1ccc(Cl)cc1)c1ccc(Cl)cc1 | inactive | inactive | inactive | inactive | -10.2% | 12.2% (inactive) | 0.121% (inactive) | -0.789% (inactive) | 3.51% (inactive) | inactive | -12.1% (inactive) | 0.137% (inactive) | inactive | -4.74% (inactive) | inactive | – | – | – | – | –
CN=C(N)NCC1CCOC1 (stereo not drawn) | inactive | inactive | – | inactive | -4.8% | 8.29% (inactive) | -4.18% (inactive) | 14.3% (inactive) and -0.391% (inactive) | -3.68% (inactive) and 0.552% (inactive) | inactive | -1.14% (inactive) | -9.41% (inactive) | inactive | -8.95% (inactive) and -6.71% (inactive) | inactive | -0.0864% (inactive) and -2.61% (inactive) | inactive | inactive | -7.78% | inactive
C=CCOC(=O)CC(C)C | inactive | inactive | inactive | inactive | -12.5% | 1.64% (inactive) | -0.542% (inactive) | -1.24% (inactive) | -0.161% (inactive) | – | -7.46% (inactive) | -9.09% (inactive) | inactive | -1.76% (inactive) | inactive | 0.929% (inactive) | inactive | inactive | -1.51% | inactive
CCC/C(=N\OCC)C1=C(O)CC(O)(CC(C)S(=O)(=O)CC)CC1=O (stereo not drawn) | inactive | inactive | inactive | inactive | -7.24% | 3.08% (inactive) | -2.79% (inactive) | 3.19% (inactive) | -0.0131% (inactive) | inactive | -10.1% (inactive) | -1.14% (inactive) | inactive | 2.09% (inactive) | inactive | -6.04% (inactive) | inactive | inactive | -16.2% | inactive
